Compounds without any hit were thinned out: in the full panel of roughly 79,000, 15% have a hit. The source made the active and inactive calls. Rule as the data show it: active = growth inhibition above about 70%; inactive = the rest.
Test: NCI Yeast Anticancer Drug Screen. Data for the rad50 strain (AID 155);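 also: 0% = growth of vehicle-only cultures of the same strain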
Settings: S. cerevisiae rad50 strain growth inhibition; at 50.0 µM; hits give high values
In short: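 Genetically altered yeast (DNA repair pathway); compound treatment; growth inhibition vs vehicle ctrl.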

Question: For `C=CCCC(C)(C(=O)OCC)C(=O)OCC`, which growth inhibition is on record?
Answer: 7.45% (inactive)

Question: With `C(CCC[Si]12OCCN(CCO1)CCO2)CC[Si]12OCCN(CCO1)CCO2` as the compound, how does the growth inhibition read?
Answer: 6% (inactive)

Question: For `C=C1C2CC[C@@]3(CC[C@@H]4[C@@]5(C)CCC[C@@]4(CN4CCO[C@H]45)[C@@H]3C2)[C@@H]1O`, which growth inhibition is on record?
Answer: -2.4% (inactive)

Question: Which growth inhibition does the source give for `CCC(C)C(N)C1=NC(C(=O)NC(CC(C)C)C(=O)NC(CCC(=O)O)C(=O)NC(C(=O)NC2CCCCNC(=O)C(CC(N)=O)NC(=O)C(CC(=O)O)NC(=O)C(Cc3cnc[nH]3)NC(=O)C(Cc3ccccc3)NC(=O)C(C(C)CC)NC(=O)C(CCCN)NC2=O)C(C)CC)CS1` (stereo not given) here?
Answer: 12.9% (inactive)

Question: For `NC(=S)Cc1ccccn1`, which growth inhibition is on record?
Answer: -1.45% (inactive)

Question: With `Cc1ccc(/C=N/NC(N)=S)c(C)c1` as the compound, how does the growth inhibition read?
Answer: 8.5% (inactive)

Question: For `CCOC(=O)CC(C)C(C(=O)OCC)C(=O)OCC` (stereo not given), which growth inhibition is on record?
Answer: 1.05% (inactive)

Question: Which growth inhibition does the source give for `CN(C)c1nc(=NCc2ccncc2)ss1` here?
Answer: -38.2% (inactive)

Question: Which growth inhibition does the source give for `CN(C)C(=O)Sc1ccc(N(C)C)cc1` here?
Answer: -5.15% (inactive)

Question: For `Cc1nc(C)c(N2CCN(S(=O)(=O)N(Cc3ccccc3)Cc3ccccc3)CC2)c(=O)[nH]1`, which growth inhibition is on record?
Answer: -22.7% (inactive)

Question: For `CCCC1SCC(C)(C)NC1=O` (stereo not given), which growth inhibition is on record?
Answer: 4.85% (inactive)

Question: With `CCCCCCP(=O)(CCCCCC)C1CCCCC1` as the compound, how does the growth inhibition read?
Answer: 98.1% (active)

Question: With `Clc1ccc(-c2nnc(-c3ccc4ccccc4c3)o2)cc1Cl` as the compound, how does the growth inhibition read?
Answer: 3.25% (inactive)

Question: Which growth inhibition does the source give for `Nc1ccc(S(=O)(=O)Nc2nc3ccccc3nc2Nc2ccc(S(N)(=O)=O)cc2)cc1` here?
Answer: 6.3% (inactive)

Question: With `O=S1(=O)CCC(Br)c2ccccc2C1` (stereo not given) as the compound, how does the growth inhibition read?
Answer: 6.15% (inactive)

— PubChem BioAssay (NCI)
